Test results taken from PubChem BioAssay (NCI).
The panel holds about 79,000 compounds, 15% with a hit somewhere; the sample as a whole holds those more often. A number with no mark means an inactive call. Active and inactive are the calls of the source. Cut-off read from the data, not from the text of the source: active = growth inhibition above about 70%; inactive = the rest.

Columns and labels:
[1] = NCI Yeast Anticancer Drug Screen. Data for the rad50 strain (AID 155);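 note: 0% = growth of vehicle-only cultures of the same strain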; settings: S. cerevisiae rad50 strain growth inhibition; at 50.0 µM; hits give high values
Summary of the method: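 Genetically altered yeast (DNA repair pathway); compound treatment; growth inhibition vs vehicle ctrl.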

[2] = NCI Yeast Anticancer Drug Screen. Data for the mec2-1 strain (AID 157); settings: S. cerevisiae mec2-1 strain, at 50.0 µM, hits give high values
Summary of the method: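 Strain: mec2-1 (DNA repair/cell cycle alteration). Compound exposure, then growth measured; inhibition expressed relative to vehicle.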

[3] = NCI Yeast Anticancer Drug Screen. Data for the sgs1 mgt1 strain (AID 161);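 note: 0% = growth of cultures given vehicle only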; settings: S. cerevisiae sgs1 mgt1 strain, at 50.0 µM, hits give high values
Summary of the method: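 Genetically altered yeast, compound exposure, growth inhibition relative to vehicle.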

[4] = NCI Yeast Anticancer Drug Screen. Data for the cln2 rad14 strain (AID 165);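 note: 0% = growth equal to vehicle treated cultures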; settings: S. cerevisiae cln2 rad14 strain, at 50.0 µM, hits give high values
Summary of the method: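 Compounds are applied to the cln2 rad14 yeast strain, and growth is then compared with that of vehicle-treated cultures to give inhibition.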

[5] = NCI Yeast Anticancer Drug Screen. Data for the bub3 strain (AID 167); settings: S. cerevisiae bub3 mutant strain, at 50.0 µM, hits give high values
Summary of the method: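 Yeast carrying a defined mutation is treated with each compound, and growth is compared with that of vehicle-exposed cells to give inhibition.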

[6] = NCI Yeast Anticancer Drug Screen. Data for the mlh1 rad18 strain (AID 175); settings: S. cerevisiae mlh1 rad18 strain growth inhibition; at 50.0 µM; hits give high values
Summary of the method: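 Read-out is yeast growth inhibition, calculated against vehicle-only controls. The compound was applied to a strain engineered with DNA damage repair alterations.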

Compound	growth inhibition [1]	growth inhibition [2]	growth inhibition [3]	growth inhibition [4]	growth inhibition [5]	growth inhibition [6]
Oc1ccc(C2SCc3nc4ccccc4n32)cc1 (configuration not stated)	-7.85%	-17.9%	-35.9%	-7.3%	-45.1%	-25.1%
CC(C)(C)NC1=C([N+](=O)[O-])CCCC1	4.25%	6%	-1.05%	-19.6%	11.9%	4.5%
N/C(=N\OC(=O)NC(Cl)=C(Cl)Cl)c1ccc(Cl)cc1	-18.9%	-34.4%	7.4%	16.7%	-13.9%	-7.95%
COC(=O)c1nc(N)nc(N)c1[N+](=O)[O-]	-8.45%	-17.7%	-22.6%	-15.2%	-4.05%	-14.9%
NC(=O)COc1c(Br)cc(Br)cc1Br	-1.55%	6.65%	-12.1%	-3.75%	-21.4%	-25.4%
CCN(c1ccc(Br)cc1)c1ccc(Br)cc1	-14.2%	-20.1%	-23.2%	-7.75%	3.75%	7.55%
CC(=O)OCC(=O)C1(C)CCC2(C)CCC3(C)C(=CC(=O)C4C5(C)CCC(=O)C(C)(C)C5CCC43C)C2C1 (configuration not stated)	-2.95%	-30.8%	2.7%	-2.25%	13.7%	15.4%
COc1cc(/C=C/c2cc(/C=C/c3ccc(O)c(OC)c3)c([N+](=O)[O-])cc2[N+](=O)[O-])ccc1O	66.3%	23.8%	42.4%	-4.45%	7.15%	47.7%
O=C(Nc1ccc(N=C=S)cc1Cl)c1cc(Cl)cc(Cl)c1O	82.3% (active)	56.9%	78.5% (active)	67.7%	82.5% (active)	82.5% (active)
NC(=S)N/N=C(\c1ccccc1)c1cccc2ccccc12	5.1%	50.7%	59%	-35.3%	58.5%	33.5%
CCC(CC)(C1CCC(=O)CC1)C1CCC(=O)CC1	45.9%	-3.55%	-1.05%	-9.2%	37.1%	13.6%
COc1ccc(/C=C(/C#N)C(N)=O)c(OC)c1	1.85%	-15.8%	-34.1%	-34.9%	-31.8%	2.55%
COc1ccc(CCN(C)C(c2ccccc2)c2ccccc2)cc1OC	-2.8%	-6.65%	10.9%	3.75%	4.75%	3.3%
CCOc1c(N2CCOCC2)c(=O)c1=O	11.6%	-19.4%	5.7%	6.65%	30.9%	5.95%
NCCSCCN	-7.65%	-2.45%	-4.65%	-0.3%	13.2%	8.15%
O=[N+]([O-])c1ccccc1S(=O)NCc1c(Cl)cccc1Cl (configuration not stated)	14.1%	13.3%	24.5%	22.5%	5.2%	24.5%
O=c1cccc(O)[nH]1	-14.8%	-17.6%	-15.1%	-0.15%	-15.7%	-8.85%
CC12CCC(O)CC1=CCC1C2CCC2(C)C(C(O)CC(O)(C(F)(F)F)C(F)(F)F)CCC12 (configuration not stated)	30.1%	48%	47.9%	3.95%	25.9%	40.5%
OC(Cc1cccc(=S)[nH]1)(c1ccccc1)c1ccccc1	-7.35%	-7.25%	-9.25%	-37.9%	-1.8%	-26.3%
NC(=O)N1N=C2c3ccccc3SC[C@H]2[C@@H]1c1ccccc1	29.5%	-23.2%	-26.8%	2.55%	-20.9%	21.6%
COC1OC(CO)C(O)C2OCCOCCOC3C(OC)OC(CO)C(O)C3OCCOCCOC12 (configuration not stated)	-2.65%	-4.4%	5.9%	-7.7%	-0.5%	18.5%

Compound	growth inhibition [1]	growth inhibition [2]	growth inhibition [3]	growth inhibition [4]	growth inhibition [5]	growth inhibition [6]
O=C(O)CCC(=O)C(Cc1ccccc1)NC(=O)c1ccccc1 (configuration not stated)	-14.4%	-16.6%	-10.1%	-4.05%	6.1%	-10.4%
O=S(=O)(c1ccccc1)n1c2c(c3ccccc31)Cc1ccccc1-2	-3.75%	0.75%	-16.9%	-8.4%	-2.1%	-6.55%
Cn1c(=O)c2c(nc(OC3CCCCC3)n2C)n(C)c1=O	14.1%	-1.3%	29.4%	26.1%	57.5%	-2.95%
CC(=O)OC1OC(COC(c2ccccc2)(c2ccccc2)c2ccccc2)C(OCc2ccccc2)C(OCc2ccccc2)C1OC(C)=O (configuration not stated)	-14.3%	-18.1%	-21.1%	13.3%	0.45%	1.65%
OCC1CCCCCCCCCC1	36.3%	-10.7%	29.8%	25.1%	20.1%	44.5%
CCOC(=O)CCC(C(=O)OCC)c1nc2ccccc2[nH]c1=O (configuration not stated)	12.6%	11.9%	12.6%	-2.75%	14.1%	14.2%
CC(=O)CCc1ccccc1	5.6%	-7.8%	-0.9%	-23%	-1.75%	1.9%
O=C1C(=C(c2ccc([N+](=O)[O-])cc2)N2CCOCC2)C(=O)c2ccccc21	8.9%	0.4%	6.45%	-30.9%	1.75%	10.3%
O=C1/C(=C/c2ccc3c(c2)OCO3)SC2C=Nc3ccccc3N12 (configuration not stated)	-14%	-20.3%	1.2%	-7.45%	2.5%	-8.65%
CN(C)c1ccc(/C=C2/CC(=O)N(c3ccccc3)C2=O)cc1	16.3%	1.15%	25.1%	-35.3%	-0.9%	15.6%
CCOc1ncnc2ccc(Cl)c(I)c12	12.2%	0.55%	24.6%	10.2%	35.9%	16.7%
Cc1nn(C(=O)Cc2ccccc2)c2c1C(c1ccc([N+](=O)[O-])cc1)SC(N)=N2 (configuration not stated)	11.4%	9.9%	22.4%	15.8%	8.15%	9.75%
CC1=NNC(=O)C2CCC(=O)N12 (configuration not stated)	14.8%	1%	7.15%	11.1%	12.1%	22.8%
CCC(=O)Oc1c(C(C)C)cccc1C(C)(C)C	-22%	-31.6%	-19.7%	-8%	-31.4%	-14.8%
NC(=O)C1CC(I)C2CC1C(=O)O2 (configuration not stated)	1.45%	-4.3%	-4.45%	4.3%	0.35%	-6.5%
C[N+](C)(C)CCC(=O)CC[N+](C)(C)C	16.2%	-2.2%	0.5%	-24.4%	32.6%	40.9%
COc1ccc(SSc2ccc(OC)cc2)cc1	25.9%	-1.1%	12.2%	1.95%	6.2%	18.8%
COc1cc(NCCCCCN2C(=O)c3ccccc3C2=O)c2ncccc2c1	13.9%	13.2%	17.4%	11%	10.7%	0.1%
O=C(O)/C=C(\Br)C(=O)O	16.1%	-4.1%	-1%	-11.4%	-5.4%	5.3%
CS(=O)(=O)NCC1OC(n2cnc3c(N)ncnc32)C(O)C1O (configuration not stated)	12.2%	-9.3%	19%	-5.95%	30.5%	1.8%
COc1ccc(CC[N+]2=Cc3cc(OC)c(OC)cc3CC2)cc1OC	-0.9%	-2.8%	12.6%	13.3%	2.7%	15.5%
